MAPPIT interaction score data for 14 molecules are collected here from the supplement of paper PMC10105736.

Common to all, as to assay: MAPPIT interaction score (arbitrary units); higher = stronger binary interaction signal, active = hit call of the paper
The target in one experiment is Dif. Particulars: pair source set: Lit-BM-16.
The target in another experiment is Cyp1. Particulars: pair source set: Lit-BM-16.
In another experiment the target is Dysb. The note with it: pair source set: Lit-BM-16.
In the next experiment the target is DnaJ-1. The note with it: MAPPIT configuration: N-N; pair source set: Lit-BM-16.
The next experiment has as its target DIP1. Particulars: MAPPIT configuration: N-N; pair source set: screen_2.
For a further experiment, the target named is kermit. The note with it: MAPPIT configuration: N-N; pair source set: Curagen_high_conf.
Another experiment deals with shv. The note with it: MAPPIT configuration: N-N; pair source set: Curagen_high_conf.
A further experiment deals with Dlc90F. The note with it: MAPPIT configuration: N-N; pair source set: Finley_Y2H.
The target of the next experiment is Mtap. Particulars: MAPPIT configuration: N-N; pair source set: screen_1.
The next experiment deals with Dhod. The note with it: MAPPIT configuration: N-N; pair source set: Curagen_high_conf.
Another experiment addresses cindr. Particulars: MAPPIT configuration: N-N; pair source set: Lit-BM-16.
For another experiment, the target named is Dpm3. The note with it: MAPPIT configuration: N-C; pair source set: screen_3.
The next experiment has as its target Dfd. Particulars: MAPPIT configuration: N-N; pair source set: Finley_Y2H.
The next experiment deals with Deaf1. Particulars: MAPPIT configuration: N-N; pair source set: screen_1.
The target of the next experiment is Drat. Particulars: MAPPIT configuration: N-N; pair source set: RRS.
For the next experiment, the target named is Doc1. Particulars: MAPPIT configuration: N-C; pair source set: screen_3.
The target in another experiment is Doa. Particulars: MAPPIT configuration: N-N; pair source set: Finley_Y2H.
In a further experiment the target is Dpit47. Particulars: pair source set: RRS.
A further experiment addresses Vps51. Particulars: MAPPIT configuration: N-N; pair source set: Curagen_high_conf.

Unmarked numbers belong to inactive results.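 Rule for the calls: active = MAPPIT score above the 99th percentile of random reference set scores in the same batch; inactive = at or below it.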
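Note: HEK293T cells with Epo stimulation, STAT-responsive firefly luciferase reporter, fold induction versus unstimulated cells divided by the larger fold induction of two negative controls lacking either bait or prey.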

B1: Rel (protein)
chain: MNMNQYYDLDNGKNVMFMNDASSTSGYSSSTSPNSTNRSFSPAHSPKTMELQTDFANLNLPGGNSPHQPPMANSPYQNQLLNNGGICQLGATNLINSTGVSFGVANVTSFGNMYMDHQYFVPAPATVPPSQNFGYHQNGLASDGDIKHVPQLRIVEQPVEKFRFRYKSEMHGTHGSLNGANSKRTPKTFPEVTLCNYDGPAVIRCSLFQTNLDSPHSHQLVVRKDDRDVCDPHDLHVSKERGYVAQFINMGIIHTAKKYIFEELCKKKQDRLVFQMNRRELSHKQLQELHQETEREAKDMNLNQVRLCFEAFKIEDNGAWVPLAPPVYSNAINNRKSAQTGELRIVRLSKPTGGVMGNDELILLVEKVSKKNIKVRFFEEDEDGETVWEAYAKFRESDVHHQYAIVCQTPPYKDKDVDREVNVYIELIRPSDDERSFPALPFRYKPRSVIVSRKRRRTGSSANSSSSGTESSNNSLDLPKTLGLAQPPNGLPNLSQHDQTISEEFGREKHLNEFIASEDFRKLIEHNSSDLEKICQLDMGELQHDGHNRAEVPSHRNRTIKCLDDLFEIYKQDRISPIKISHHKVEKWFIEHALNNYNRDTLLHEVISHKKDKLKLAIQTIQVMNYFNLKDVVNSTLNADGDSALHVACQQDRAHYIRPLLGMGCNPNLKNNAGNTPLHVAVKEEHLSCVESFLNGVPTVQLDLSLTNDDGLTPLHMAIRQNKYDVAKKLISYDRTSISVANTMDGNNALHMAVLEQSVELLVLILDAQNENLTDILQAQNAAGHTPLELAERKANDRVVQLLKNVYPEKGELAMTWIPCKVKEEIDSSSDESSDAGQLEIKSEEMDIETKDEDSVELDLSSGPRRQKDESSRDTEMDNNKLQLLLKNKFIYDRLCSLLNQPLGHGSDPQDRKWMQLARQTHLKQFAFIWLGAEDLLDHVKRKGASVEFSTFARALQAVDPQAYALLVNPT
Turning to B1, the MAPPIT interaction score with Dif (MAPPIT configuration: N-C) was 3.09; with Dif (MAPPIT configuration: N-N), 1.57.

B2: Eno (protein)
chain: MSWTASVFLRTSTTSMKFLRLRWPLPRIPQNKSANVAPRFRSKSAVSQLSSGFKFVQIRKSTCDSNEMTIKAIKARQIYDSRGNPTVEVDLTTELGLFRAAVPSGASTGVHEALELRDNDKANYHGKSVLKAVGHVNDTLGPELIKANLDVVDQASIDNFMIKLDGTENKSKFGANAILGVSLAVAKAGAAKKGVPLYKHIADLAGNKEIILPVPAFNVINGGSHAGNKLAMQEFMILPTGATSFTEAMKMGSEVYHHLKNVIKAKFGLDATAVGDEGGFAPNIQSNKEALNLISDAIAKAGYTGKIEIGMDVAASEFYKDGQYDLDFKNEKSDKSQWLPADKLANLYQEFIKDFPIVSIEDPFDQDHWEAWSNLTGCTDIQIVGDDLTVTNPKRIATAVEKKACNCLLLKVNQIGTVTESIAAHLLAKKNGWGTMVSHRSGETEDSFIGDLVVGLSTGQIKTGAPCRSERLAKYNQILRIEEEIGAGVKFAGKSFRKPQ
B2: the MAPPIT interaction score is 0.69 in the experiment with Cyp1 (MAPPIT configuration: N-C) and -0.102 with Cyp1 (MAPPIT configuration: N-N).

B3: Snapin (protein)
chain: MDSDSTVTSLEENTENFCTNPTRDILAEGITNLFKPTIERLDERVASTIQLQAELRGQLDALAAQLRDIEKAQSQIPEFADKVKELLNVKHKVTVISNVLVTSQERLTGLHKLIEKEQRRRQALLDSALSTNIS
B3: the MAPPIT interaction score in the experiment with Dysb (MAPPIT configuration: N-C) was -2.54; in the experiment with Dysb (MAPPIT configuration: N-N) it was 0.529.

B4: Mlf (protein)
chain: MSLFGALMGDFDDDLGLMNNHMNHTMNAMNMQMRSMNRLMNSFMPDPFMQVSPFDQGFQQNALMERPQMPAMPAMGLFGMPMMPNFNRLLNADIGGNSGASFCQSTVMTMSSGPDGRPQIYQASTSTKTGPGGVRETRRTVQDSRTGVKKMAIGHHIGERAHIIEKEQDMRSGQLEERQEFINLEEGEAEQFDREFTSRASRGAVQSRHHAGGMQAIMPARPAAHTSTLTIEPVEDDDDDDDDCVIQEQQPVRSSAGRHYSSAPTAPQNSGNIATAAAPTPTSSPTTYDTSNGNNNNYVSSRRSYLRNGHGHSLATPRRPLRTPPSSPLATVSTSPSIHPHPYAANPRRQQRAVKHFHTEDEAASSYKAVKRGKKK
With B4, the MAPPIT interaction score in the experiment with DnaJ-1 is -0.321.

B5: Mob4 (protein)
chain: MKMADGSTILRRNRPGTKSKDFCRWPDEPLEEMDSTLAVQQYIQQLIKRDPSNVELILTMPEAQDEGVWKYEHLRQFCMELNGLAVRLQKECSPSTCTQMTATDQWIFLCAAHKTPKECPAIDYTRHTLDGAACLLNSNKYFPSRVSIKESSVTKLGSVCRRVYRIFSHAYFHHRRIFDEFEAETYLCHRFTHFVTKYNLMSKENLIVPINVGENAAPGESEA
Turning to B5, the MAPPIT interaction score with DIP1 is 0.606; with kermit, 0.744; with shv, 0.755.

B6: Mtap (protein)
chain: MITIKCKDTNLDPLPVKIGIIGGSGLDDPDILEQRQERVVETPYGEPSDALIEGEINGVQCVLLARHGRKHDIMPSNVNYRANIWALRDVGCTHLIVSTACGSLREEIKPGNLVVPHDFIDRTTKRLQTFYDGKAQSPRGVCHLPMFPAFSERTRNILLQAAKELEIPAHDKATIVTIEGPRFSSRSESHMFRQWGGDLINMTTCPEVVLAKEAGLLYGSVAIATDYDCWRMGCEGVNVQDVLRTFAENVIKVKKILVNAVGRIAKEDWSEDILNAKQCVCNNTMSGAM
Take B6: the results for the MAPPIT interaction score with Dlc90F and with Mtap were 0.638 and 5.81 (active), respectively.

B7: bsk (protein)
chain: MTTAQHQHYTVEVGDTNFTIHSRYINLRPIGSGAQGIVCAAYDTITQQNVAIKKLSRPFQNVTHAKRAYREFKLMKLVNHKNIIGLLNAFTPQRNLEEFQDVYLVMELMDANLCQVIQMDLDHDRMSYLLYQMLCGIKHLHSAGIIHRDLKPSNIVVKADCTLKILDFGLARTAGTTFMMTPYVVTRYYRAPEVILGMGYTENVDIWSVGCIMGEMIRGGVLFPGTDHIDQWNKIIEQLGTPSPSFMQRLQPTVRNYVENRPRYTGYSFDRLFPDGLFPNDNNQNSRRKASDARNLLSKMLVIDPEQRISVDEALKHEYINVWYDAEEVDAPAPEPYDHSVDEREHTVEQWKELIYEEVMDYEAHNTNNRTR
On to B7, for which the MAPPIT interaction score with Dhod was 1.59; with cindr, 0.0365.

B8: BomBc1 (protein)
chain: MKCLILSFAIFVVLASQATAGNVIIGGVCQDCSPPVAENVVVGGQSYRTGRPGQGTVYINSPGAYLGALDGPIRRTGAGGGGGGGAQYPDGYSGRLPGGTYLHNKDCVGCSISGGGD
For B8, the MAPPIT interaction score with Dpm3 is 0.481.

B9: eIF3i (protein)
chain: MRPLMLQGHERSITQIKYNREGDLLFSCSKDQKPNVWYSLNGERLGTYDGHQGAVWCLDVDWESRKLITGAGDMTAKIWDVEYGTVIASIPTKSSVRTSNFSFSGNQAAYSTDKAMGQSCELFLIDVRNADSSLSEQEPTLRIPMTESKITSMLWGPLDETIITGHDNGNIAIWDIRKGQKVVDSGTDHSAGINDMQLSKDGTMFVTASKDTTAKLFDSESLMCLKTYKTERPVNSAAISPIMDHVVLGGGQDAMEVTTTSTKAGKFDSRFFHLIYEEEFARLKGHFGPINSLAFHPDGKSYASGGEDGFVRVQTFDSTYFENIFE
For B9, the MAPPIT interaction score with Dfd is 0.00823.

B10: Clamp (protein)
chain: MEDLTKNIIFTNAINGQPATIQYQTADGTILKQPKIEGQKTEQQPTFYYTTNGNGGTVNLAQLATTDDNKTCYIAQPVGGYNYALVNGMPLNQGAALGIATVDAQGRIQIVNQNKPIAANTISNISFKCDVCSDMFPHLALLNAHKRMHTDGEQQQQQQHNAQAGGDSIAVVSAQGLVQAQNIIGNGQMGQIQIVSSDTLEPVQQSVMQQQQHESKASKCINCGSSMLQQSKRKGPKQVRCESCMQAEQTAQQQQQLFVAQDGQMAHPVQIISTTPQAQAQLQQIVAAQTGGTTPKREASSGSGHHPVKKRNSQQMTKCQKCNGSGVVLVGQHSHASHSGVGGSVKQSVTVKTENPSKPFSCNICGGLFSRYSSLWSHKKLHSGEKNYKCSICGLAFAKAVYLKNHARIHTGEKPYKCQTCGMQFSQSPHLKNHERTHSGERPYVCGVCDKGFARHATLWNHRRIHTGEKPYKCEICGSAFSQAAHLKNHAKVHSGEKPYKCEICSAAFADRFALKRHRGIHQKYGQTAPRQTSSDGMIVHKQEIPDMEDEAQQEVIIGGL
B10: the MAPPIT interaction score in the experiment with Deaf1 is 0.235.

B11: Obp84a (protein)
chain: MYSALVRACAVIAFLILSPNCARALQDHAKDNGDIFIINYDSFDGDVDDISTTTSAPREADYVDFDEVNRNCNASFITSMTNVLQFNNTGDLPDDKDKVTSMCYFHCFFEKSGLMTDYKLNTDLVRKYVWPATGDSVEACEAEGKDETNACMRGYAIVKCVFTRALTDARNKPTV
On to B11, for which the MAPPIT interaction score in the experiment with Drat was 0.229.

B12: MED19 (protein)
chain: MMSNYGNMMDSPKSSPHGGGRSPVVARQDSSGTLKTTISLGKTPTIIHTGPFYSMKEPPAKAELTGDKDLMTEYGLHHTLTKFKEKKFKESLASFLQNIPGINDLITHPVENSTLRSVIEKPPIGGKELLPLTPVQLAGFRLHPGPLPEQYRTTYVTPARKHKNKHKKQKHKDGVTTGQESTLLDSAGLETYEKKHKKQKRHEDDKERKKRKKEKKRKKKNQSPEPGVGLLPGGASLGGAAGVMGATSLGSLGGGPGGPGLSSLSASMGPGVVGNMNSFSSSMQMQQQQQMPMQQQQMSSGGLLGSVLGTSGGPGGGGGGGGGGGGGVGGSLLMSQF
As to B12, the MAPPIT interaction score in the experiment with Doc1 is -0.0798.

B13: lok (protein)
chain: MARDTQGTQGTQSQASNIWTQVESQPMEKIVWGRLYGKNIKIKSLGTSSKYRIIYTHSSFSVDLNNDEFTAGRGEANDLILTLNDLPEKILTRISKVHFIIKRANCELTNPVYIQDLSRNGTFVNNEKIGTNRMRILKNDDVISLSHPTYKAFVFKDLSPNESIGLPEEINKTYYVNRKLGSGAYGLVRLVYDTRTCQQFAMKIVKKNMLSGARPSTNFSDPDRVLNEAKIMKNLSHPCVVRMHDIVDKPDSVYMVLEFMRGGDLLNRIISNKLLSEDISKLYFYQMCHAVKYLHDRGITHRDLKPDNVLLETNDEETLLKVSDFGLSKFVQKDSVMRTLCGTPLYVAPEVLITGGREAYTKKVDIWSLGVVLFTCLSGTLPFSDEYGTPAAQQIKKGRFAYGHPSWKSVSQRAKLLINQMLIVDPERRPSIDDVLQSSWLRDAPMLQKAKRLMKLDGMEIEEENFLEPPTKRSRR
In the case of B13, the MAPPIT interaction score with Doa was 0.00241.

B14: Os-C (protein)
chain: MGFHMGRQLLLSGFLLVMLQMVTQTQARPQDVITVAGEETEVVIKREGDDDGDDDDSSSEETVEDSEESRRRRREVNTDNTPSARAVIPGEQVVPILLEAILPSVDAAGDRFARSVQFLKNLTPGSELFAVEKNE
Consider B14, for which the MAPPIT interaction score was 1.62 in the experiment with Dpit47 (MAPPIT configuration: N-C), 0.00721 with Dpit47 (MAPPIT configuration: N-N) and -0.071 in the experiment with Vps51.
